Experiment [1] in a line: A CellTox Green Cytotoxicity Assay to monitor cytotoxicity in HEK293 cells - 32 hour (AID 1224881). Further: nearly all actives have a fitted effect of over 40% in size. Further: potency means the concentration at half of the fitted maximal effect. Summed up:
(§1)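 HEK293 cells premixed with CellTox Green dye were seeded at 600 cells/well and left 5 h at 37 C/5% CO2 before pin transfer of 23 nL compound in DMSO. Fluorescence from dye bound to dead-cell DNA was read during 40 h treatment.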

Experiment [2] is described as follows: A CellTox Green Cytotoxicity Assay to monitor cytotoxicity in HepG2 cells - 0 hour (AID 1224882). Further: nearly all actives have a fitted effect of over 35% in size. The gist of the method:
(§2)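 HepG2 cells were seeded together with the CellTox Green dye at 600 cells/well, left 5 h at 37 C/5% CO2, then given compounds in DMSO. Fluorescence from dye bound to dead-cell DNA was read repeatedly over 40 h of treatment at 37 C.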

Experiment [3] is described as follows: A CellTox Green Cytotoxicity Assay to monitor cytotoxicity in HEK293 cells - 8 hour (AID 1224884). Further: nearly all actives have a fitted effect of over 35% in size. The gist of the method:
as §1

Experiment [4] can be described thus: qHTS RealTime-Glo MT Cell Viability Assay in HepG2 cells - 16 hour (AID 1224885). Further: nearly all actives have a fitted effect of over 50% in size. Summed up:
(§3)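 Real-time, nonlytic viability: 600 HepG2 cells/well mixed with NanoLuc enzyme plus prosubstrate; 5 h settle, compound (DMSO) added by pintool; luminescence monitored over 40 h at 37 C.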
On the technique in general: Quantitative high-throughput screening tests each substance at several concentrations.

Experiment [5] is described as follows: qHTS RealTime-Glo MT Cell Viability Assay in HEK293 cells - 8 hour (AID 1224887). Further: nearly all actives have a fitted effect of over 50% in size. Further: potency means the concentration at half of the fitted maximal effect. On activity change, negative = cytotoxicity: top concentration of the series differs between compounds. Summed up:
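HEK293 cells mixed with RealTime-Glo reagents (NanoLuc plus cell-permeant prosubstrate) at 600 cells/well, preincubated 5 h at 37 C/5% CO2, then given 23 nL compound in DMSO. Nonlytic luminescence from viable cells was read at 0, 8, 16, 24, 32 and 40 h.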

The nature of experiment [6]: qHTS RealTime-Glo MT Cell Viability Assay in HepG2 cells - 0 hour (AID 1224889). Further: nearly all actives have a fitted effect of over 50% in size. The gist of the method: as §3
Experiment [7] is described as follows: A CellTox Green Cytotoxicity Assay to monitor cytotoxicity in HepG2 cells - 8 hour (AID 1224890). Further: nearly all actives have a fitted effect of over 45% in size. The gist of the method: as §2
A short description of experiment [8]: A CellTox Green Cytotoxicity Assay to monitor cytotoxicity in HEK293 cells - 16 hour (AID 1224888). Further: nearly all actives have a fitted effect of over 35% in size. Summed up:
as §1

A short description of experiment [9]: qHTS RealTime-Glo MT Cell Viability Assay in HEK293 cells - 24 hour (AID 1224886). Further: nearly all actives have a fitted effect of over 50% in size. Further: potency means the concentration at half of the fitted maximal effect. On activity change, negative = cytotoxicity: top concentration of the series differs between compounds. Summed up:
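Cells + reagent dispensed (600 cells/well, HEK293) → 5 h at 37 C/5% CO2 → 23 nL compound in DMSO pinned → 40 h at 37 C → luminescence read at 0, 8, 16, 24, 32, 40 h.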

Experiment [10] is described as follows: A CellTox Green Cytotoxicity Assay to monitor cytotoxicity in HepG2 cells - 32 hour (AID 1224883). Further: nearly all actives have a fitted effect of over 50% in size. Further: potency means the concentration at half of the fitted maximal effect. Summed up: as §2

“And” between values parts separate entries of the source, which are not always exact repeats. Equal entries are not always repeated. Values without a mark were called inactive. Records with an inconclusive call do not appear. The source made the active and inactive calls. The call rests on the fitted dose curve; in most records, active means well fitted curve in the direction sought with a large enough effect in the repeat runs; inconclusive means weak or mixed curves; inactive means no such curve, though single readings can be large; an effect the other way counts as inactive or inconclusive.
On the % scale 0 is the no-effect control and ±100 the full control effect.

Regarding `CC[N+](CC)(CC)CCOc1ccc(/C=C/c2ccccc2)cc1`, the Potency in experiment [1] is 6.74 µM (active). The Potency result in experiment [2], in [3], in experiment [4], in experiment [5], in experiment [6] and in experiment [7] was “inactive” in each case.
Turning to `CCCCCc1ccc(Cl)cc1`, the Potency entry in experiment [1], in experiment [2], in [3], in [4], in experiment [5] and in experiment [8] was “inactive” in each case. Moreover, the Potency result in [6] and in experiment [7] was “inactive” each time.
On to `CN1CCCCC1CCN1c2ccccc2Sc2ccc(S(C)=O)cc21` (stereo unspecified), for which the Potency result in experiment [1], in experiment [2], in experiment [3], in experiment [4], in experiment [5] and in [7] was “inactive” in each case.
Regarding `CCCNCCC`, the Potency result in experiment [1], in experiment [2], in experiment [3], in [4], in [9] and in experiment [5] was “inactive” in each case. For the same compound, the Potency entry in [6] and in [7] was “inactive” throughout.
Consider `CC(C)(C)CC(C)(C)c1ccc(Nc2ccc(C(C)(C)CC(C)(C)C)cc2)cc1`, for which the cytotoxicity increase in experiment [1] was 0.962% [at 6.97 µM]; in [10] it was 0.939% [at 6.97 µM]; in experiment [3], 0.178% [at 6.97 µM]; in [7], 1.07% [at 6.97 µM]. For the same compound, in [4], the activity change, negative = cytotoxic is 0.171% [at 6.97 µM]. Also, the activity change, negative = cytotoxicity in experiment [9] was 3.98% [at 6.97 µM]; in [5], -20.4% [at 6.97 µM]; in experiment [6] it was 1.23% [at 6.97 µM].
As for `Oc1ccccc1O`, the Potency result in experiment [1], in experiment [2], in experiment [3], in experiment [4], in [5] and in experiment [6] was “inactive” throughout. Further, the Potency result in experiment [7] is “inactive”. In addition, the Potency in [9] is 49.6 µM (active) and 24.5 µM (active).
With `c1ccc(C(O[C@@H]2CCCN(CCc3ccc4c(c3)OCO4)C2)c2ccccc2)cc1`, the Potency entry in [1], in experiment [2], in experiment [3], in experiment [4], in [8] and in experiment [7] was “inactive” each time.
With `Nc1ccc(NCCO)c([N+](=O)[O-])c1`, the Potency entry in experiment [1], in experiment [10], in [3], in experiment [4], in experiment [9] and in experiment [5] was “inactive” in each case. The Potency entry in experiment [8], in experiment [6] and in [7] was “inactive” throughout.
For the compound `CCN1C(=O)c2ccccc2C1Nc1ccc(OCCN2CCCCC2)cc1` (stereo unspecified), the Potency entry in experiment [1], in experiment [10], in experiment [3], in [4], in experiment [8] and in [7] was “inactive” in each case. For the same compound, the Potency in [9] was 4.77 µM (active); in experiment [5], 3.79 µM (active).
Turning to `CC(C)(C)NSc1nc2ccccc2s1`, the Potency entry in [1], in experiment [10], in experiment [3], in [4], in [9] and in [5] was “inactive” each time. The Potency result in [8], in experiment [6] and in experiment [7] was “inactive” throughout.
For `CC[N+](CC)(CC)CCOC(=O)C(C1CCCC1)C1CCCC1`, the Potency entry in [1], in [2], in experiment [3], in [4], in [5] and in experiment [8] was “inactive” each time. For the same compound, in experiment [7], the Potency result is “inactive”.
With `Oc1cc(Cl)cc(Cl)c1Cl`, in experiment [1], the Potency is 50.2 µM (active). Besides, the Potency result in experiment [2], in experiment [4], in experiment [6] and in experiment [7] was “inactive” each time.
Regarding `Clc1sc(Cl)c(Cl)c1Cl`, the Potency result in experiment [1], in experiment [10], in [3], in [4], in [9] and in experiment [5] was “inactive” throughout. Besides, the Potency entry in experiment [8], in experiment [6] and in experiment [7] was “inactive” each time.
Consider `COc1cc2nc(N3CCN(C(=O)c4ccco4)CC3)nc(N)c2cc1OC`, for which the results for the cytotoxicity increase in experiment [1] and in experiment [3] were 43.4% [at 15.8 µM] and -2.23% [at 15.8 µM], respectively. Besides, in [10], the Potency was 10.4 µM (active). Further, the activity change, negative = cytotoxic in experiment [4] was -15.2% [at 15.8 µM]. In addition, the values for the activity change, negative = cytotoxicity in [9], in [5] and in [6] were -15.4% [at 15.8 µM], -21.9% [at 15.8 µM] and 8.34% [at 15.8 µM], respectively. Further, the activity change in experiment [8] is 1.13% [at 15.8 µM, hits give high values].
On to `Cc1ccc(O)c(N)c1`, for which the Potency result in [1], in [2], in experiment [3], in [4], in experiment [8] and in experiment [6] was “inactive” in each case. Further, the Potency entry in [7] is “inactive”.
`C=CCCC(=O)/C=C/C1C(C)=CCCC1(C)C` (stereo unspecified): the Potency in experiment [1] was 24.5 µM (active). In addition, the Potency entry in [2], in [3], in experiment [4], in [9], in experiment [5] and in [6] was “inactive” throughout. The Potency result in experiment [7] was “inactive”.
As for `CN1CCC[C@@H]1CCO[C@](C)(c1ccccc1)c1ccc(Cl)cc1`, the Potency is 26.8 µM (active) in experiment [1] and 10.7 µM (active) in experiment [9]. Moreover, the Potency result in [2], in experiment [3] and in experiment [5] was “inactive” throughout.
With `OC1CCC(C2CCCCC2)CC1` (stereo unspecified), the Potency entry in experiment [1], in [2], in experiment [3], in experiment [4], in experiment [9] and in [5] was “inactive” in each case. The Potency entry in experiment [6] and in [7] was “inactive” throughout.
Take `O=c1c(O)c(-c2ccc(O)cc2O)oc2cc(O)cc(O)c12`: the Potency result in [1], in experiment [2], in [3], in experiment [4], in [9] and in experiment [5] was “inactive” in each case. Further, in experiment [7], the Potency result was “inactive”.

Source of the values: PubChem BioAssay (Tox21).
